# A selection: hits, their analogues and other compounds. The true share with any hit is near 3.9%.
# Peg3 promoter: reduces Peg3 promoter-driven luciferase expression in HeLa | actives 1.7% (n = 360,000) | HeLa PEG-Prom luciferase reporter, luminescence, overnight | AID 588405 | inhibition, % at 20 µM;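 active = inhibition of at least 50% at 20 µM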
# HIF-2a inh: HIF-2a inhibition | 786-0 RCC cells HIF-2a reporter, luciferase luminescence, overnight | actives 0.72% (n = 360,000) | AID 624352 | inhibition, % at 18.8 µM;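 active = inhibition of the luminescence signal of 40% or more relative to plate controls, in a single-dose primary screen at 18.75 µM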
# CF NFkB block: blocks PAF-induced NF-kB reporter in cystic fibrosis cells; KKLEB NF-kB-GFP reporter, GFP fluorescence overnight; inhibition, % at 5 µM; actives 0.86% (n = 360,000); AID 588850;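 active = at least 50% inhibition at 5 µM, scaled per plate between neutral and stimulator controls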;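 note: PAF is a Pseudomonas aeruginosa culture filtrate used as stimulus; plate controls were PAF-stimulated DMSO wells for no effect and unstimulated DMSO wells for full effect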
# TROY NFkB inh: TROY signaling inhibition | Q293 LMP1-TROYcd NF-kB luciferase reporter, 4 h | inhibition, % at 10 µM | actives 0.98% (n = 360,000) | AID 1347056;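 active = compounds whose plate-normalised and pattern-corrected inhibition of the luciferase reporter signal at the single screening dose is 50% or more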
# TWEAK-Fn14 inh: TWEAK-Fn14 signaling inhibition | actives 2% (n = 360,000) | inhibition, % at 10 µM | TWEAK-stimulated Fn14 reporter cells, luciferase luminescence, 8 h | AID 1159606; in the data active = inhibition above about 50%
# KKLEB tox: reduces viability of KKLEB cystic fibrosis airway cells | KKLEB CF airway cells viability, ATPlite luminescence, overnight; hits give low values; cells stimulated with P. aeruginosa culture filtrate | activity change (cytotoxicity), % at 5 µM | actives 0.36% (n = 360,000);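 active = corrected activity change at or below -50% at 5 µM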
# Starred values were filed as active, the others as inactive; . = no result shown.
SMILES,Peg3 promoter,HIF-2a inh,CF NFkB block,TROY NFkB inh,TWEAK-Fn14 inh,KKLEB tox
O=C(NC(c1ccc(Cl)cc1)c1c(O)ccc2ccccc12)c1ccccc1 (configuration not stated),57.8*,20.0,64.3*,51.7*,65.9*,-61.5*
Cn1cc(CNC(=O)COc2ccc(Cl)cc2Cl)cn1,8.6,-0.1,10.9,-5.9,2.9,2.7
CCN1C(c2ccccc2)C(C)C(=O)C(C)C1c1ccccc1 (configuration not stated),9.3,16.2,0.7,.,83.3*,2.9
CC(C)CCC(=O)N1CCC(N2CCC(C(=O)NCc3ccccn3)CC2)CC1,7.5,2.1,3.9,-8.4,15.6,6.4
C(=C\c1ccccn1)/c1ccccn1,-189.0,-159.7,-6.5,-65.4,-0.2,7.9
CC(C)(C)c1ccc(C(=O)c2c[nH]c(C(=O)O)c2)cc1,-146.7,-121.1,4.3,13.9,50.4*,1.2
O=c1cc(-c2ccccc2Cl)oc2c(NS(=O)(=O)c3cccs3)ccc(O)c12,2.4,-12.1,52.1*,5.8,12.2,-14.8
CCOc1ccc(OCCC(=O)OCC(=O)N2CCN(S(=O)(=O)c3ccc(Cl)cc3)CC2)cc1,30.1,30.4,84.5*,-11.0,28.5,-12.6
O=C(Nc1sc2c(c1C(=O)O)CCCCC2)c1ccccc1,-215.4,-247.3,8.8,36.7,64.4*,8.3
Cc1ccc(NC2=C/C(=N/S(=O)(=O)c3cccs3)c3ccccc3C2=O)cc1,-88.0,-152.1,80.0*,59.5*,93.5*,-70.0*
Cc1cc(C(=O)CSc2nnc(-c3ccco3)o2)c(C)n1CC1COc2ccccc2O1 (configuration not stated),23.1,24.4,17.6,.,85.5*,-3.1
CC1(C(=O)Nc2ccc3c(c2)OCCO3)CCN1C(=O)c1ccccc1CCc1ccccc1 (configuration not stated),18.9,29.4,-19.1,35.1,68.5*,-2.2
CCN(CC)c1ccc([C@H]2[C@@H]3CCCC[C@]3(O)CCN2CC(=O)NCc2ccco2)cc1,8.9,6.2,-7.3,11.7,-6.5,0.6
OC(c1cccc(Cl)c1)c1ncc(-c2ccc(Oc3ccccc3)cc2)[nH]1 (configuration not stated),53.9*,-32.6,16.7,5.7,-1.8,-10.4
Cc1ccc(S(=O)(=O)N2CCOCC2)cc1C(=O)Nc1ccc(N2CCCCCC2)cc1,-56.6,-91.8,5.5,6.0,11.2,-8.3
CCC(=O)Nc1ccc2nc(C3CC3)n(Cc3ccc(C(C)(C)C)cc3)c(=O)c2c1,-213.5,-223.6,11.2,75.5*,65.8*,-11.7
N=c1c2c(n(Cc3cccc(Cl)c3)c3c1CCC3)CCCC2,53.5*,-5.1,20.7,22.8,35.7,-14.1
Clc1ccc2nc(-c3ccc4c(c3)OCO4)cn2c1,29.4,-25.9,-21.3,-0.4,73.1*,-44.5
COC(=O)c1cc(C(=O)NCCC(C)C)cc([N+](=O)[O-])c1,10.6,16.9,5.2,-8.3,12.1,-12.1
Cc1nc2ccc(Cl)cc2c(-c2ccccc2)c1C(=O)N(C)C,20.6,11.2,0.2,-4.2,-17.6,-7.5
Cc1ccc(NC(=O)COC(=O)CSCC(=O)Nc2cc(C)on2)c(C)c1,-16.4,7.2,-14.9,-28.8,-10.5,4.9
O=C1NC2(NN1c1ccccc1)C1CC3CC(C1)CC2C3 (configuration not stated),20.6,13.5,1.8,.,88.2*,0.1
CN(C)c1ccc(C=c2c3ccccc3n3c2c2ccccc2[n+]3C)cc1,71.4*,-8.7,23.0,23.0,25.1,-7.6
Cc1ccc2oc(/N=C(\N)NC(=O)C3CC3)nc2c1,-149.8,-122.7,-8.5,30.9,64.3*,-1.0
COc1ccc(-n2ncc3c(NC(C)C)ncnc32)cc1,-168.8,-81.8,9.4,27.5,63.6*,-4.6
SMILES,Peg3 promoter,HIF-2a inh,CF NFkB block,TROY NFkB inh,TWEAK-Fn14 inh,KKLEB tox
CC(=O)c1cccc(NC(=O)CSc2nc(C3CC3)nc3ccccc23)c1,21.1,28.6,41.9,39.8,57.6*,-22.6
CC1=C(C(=O)OCc2ccccc2)C(c2cccs2)N2C(=O)CCSC2=N1 (configuration not stated),17.2,26.0,-15.4,19.1,18.3,9.5
O=C1c2ccccc2-c2nc3ccccc3cc21,-270.5,-155.7,-27.8,-70.3,29.6,6.8
C[C@@H](C(=O)N[C@@H](Cc1c[nH]c2ccccc12)C(=O)O)n1nnc2ccccc2c1=O,14.8,23.1,-14.6,-6.3,71.8*,9.5
CC(=O)NC(c1cccc([N+](=O)[O-])c1)c1ccc2cccnc2c1O (configuration not stated),41.0,10.2,0.6,10.9,29.1,-0.9
CC(=O)Nc1ccc(S(=O)(=O)N2CCN=C2c2ccccc2)cc1,22.2,4.3,-11.9,16.6,-5.9,7.2
COc1ccc(C(=O)N/N=C\c2coc3ccc(Cl)cc3c2=O)cc1,-2.3,29.7,43.7,11.3,30.4,-10.6
COc1ccc(NC(=O)/C(Cl)=C(/Cl)S(=O)Cc2ccccc2)cn1 (configuration not stated),104.6*,93.9*,88.5*,63.0*,97.8*,-95.4*
CCCCN(CC)Cc1ccc(CNC(=S)Nc2c(C)cc(C)cc2C)o1,6.4,12.3,-8.3,-4.2,4.5,-0.2
COc1ccc(-c2nnc(Nc3nc4c(OC)cccc4s3)o2)cc1,-23.9,-325.6,8.5,-15.8,-19.5,-1.9
O=C(CCl)N1CCN2C(=O)c3ccccc3C12c1ccc(Cl)cc1 (configuration not stated),87.5*,19.6,18.7,-2.0,-2.6,1.4
COc1cc(C(=O)N2CCN(c3ccc([N+](=O)[O-])cc3)CC2)ccc1OCc1c(C)noc1C,16.4,9.8,-5.6,.,73.0*,-4.8
CCOC(=O)C1CC(CN2C(=O)c3ccccc3C2=O)OC1=O (configuration not stated),-2.2,-0.7,-7.6,-16.7,7.3,14.5
COc1ccc(CC(N)c2csc(NC(=O)c3cccs3)n2)cc1 (configuration not stated),13.1,1.6,-7.7,6.9,13.8,-29.9
O=C(CCN1CCOCC1)NCC1COc2ccccc2O1 (configuration not stated),8.2,9.4,-2.6,2.0,-3.4,-7.2
COc1ccccc1CN1C(=O)CN(C2CCCC2)C(=O)C1c1ccc(F)cc1 (configuration not stated),16.8,7.5,1.5,-7.0,18.4,2.9
CCOC(=O)c1ccc(NC2=CC(=O)C(=O)c3ccccc32)cc1,115.5*,-32.7,89.3*,-2.1,19.3,-72.2*
COc1ccc(NC(=S)Nc2ccc(N(C)C(C)=O)cc2)cc1,0.1,-1.7,-13.7,-7.8,2.0,12.4
COc1cc(OC)c2c(-c3ccccc3)cc(=O)oc2c1C(CCN1CCCC1)c1ccc2c(c1)OCO2 (configuration not stated),91.2*,1.6,10.6,-5.2,-23.9,2.1
Cc1ccc(S(=O)(=O)NCc2ccc(C(=O)N3CCN(c4ccc([N+](=O)[O-])cc4)CC3)cc2)cc1,18.5,19.8,-1.2,38.2,50.3*,9.0

# Bioassay records as filed in PubChem.
